# NCOA2 inhibitor – human SRC2 (NCOA2) inhibition | Q15596 | HEK293 GAL4-SRC2 luciferase reporter, luminescence | inhibition, % at 9 µM | 370,000 compounds, 0.17% hits | AID 651957;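 active means inhibition above the mean inhibition of all tested compounds plus 3 SD, set per campaign, cut at about 52% in these data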
# NCOA3 inh – inhibits human SRC3 coactivator; 360,000 compounds, 0.17% hits; HEK293 GAL4-SRC3 luciferase reporter, luminescence; Q9Y6Q9; AID 588352; inhibition, % at 3.6 µM;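 active means inhibition above a per-campaign cutoff, the mean of all compounds plus 3 SD, cut at about 60% in these data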;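 further: higher means less SRC3-driven luciferase light from the GAL4 reporter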
# NR5A2 inv ag – inverse agonists of human LRH-1 (NR5A2); AID 602396; 360,000 compounds, 0.13% hits; O00482; HEK293T StAR-luciferase reporter, LRH-1 transfected, 24 h; inhibition, % at 3.6 µM;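 active means inhibition above the mean inhibition of all tested compounds plus 3 SD, cut at about 73% in these data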
# Gli-Sufu antag – Gli-Sufu pathway antagonism. Sufu-KO-LIGHT fibroblasts, Gli luciferase reporter luminescence. inhibition, % at 5 µM. 340,000 compounds, 0.74% hits. AID 588413;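 active means inhibition above about 55%, limit read from the data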
# SRC1 inh – inhibitors of human steroid receptor coactivator 1 (SRC1). HEK293 GAL4-SRC1 luciferase reporter, luminescence. Q15788. inhibition, % at 3.6 µM. 360,000 compounds, 0.12% hits;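 active means inhibition above the campaign mean plus 3 SD, with each screening campaign given its own cutoff, cut at about 60% in these data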
# COUP-TFII inh – blocks human COUP-TFII nuclear receptor | P24468 | HEK293T NGFI-A luciferase reporter, luminescence | inhibition, % at 8.6 µM | 370,000 compounds, 0.7% hits | AID 686940;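 active means inhibition above a per-plate cutoff, mean inhibition of test wells between control levels plus 3 SD, cut at about 38% in these data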;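 further: cells cotransfected with COUP-TFII expression vector driving the NGFI-A reporter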
# VP16 Luc counter – VP16 inhibition counter-screen for COUP-TFII | shares compounds with COUP-TFII inh | HEK293 Gal4-VP16 luciferase reporter, luminescence | inhibition, % at 8.5 µM | 2,500 compounds, 25% hits | AID 687007; in the data active means inhibition above about 13%
# NR2F2 inh conf – COUP-TFII (NR2F2) inhibition, confirmation assay | shares compounds with COUP-TFII inh | HEK293 NGFI-A luciferase reporter, luminescence | inhibition, % at 8.5 µM | 2,500 compounds, 45% hits | AID 687008;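 active means mean inhibition over three repeats above a set limit taken from the earlier primary screen, cut at about 38% in these data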
# A number is an active result; . = inactive; / = no result shown; ! = not confirmed by another sample. Most compounds without a hit are left out; they make up all but 1.3% or so of the library.
SMILES,NCOA2 inhibitor,NCOA3 inh,NR5A2 inv ag,Gli-Sufu antag,SRC1 inh,COUP-TFII inh,VP16 Luc counter,NR2F2 inh conf
O=C(CSc1nnc(-c2ccccn2)n1-c1ccccc1)c1ccc(F)cc1,.,/,/,/,/,.,/,/
N#CCC[C@H]1CC[C@]2(CCCN(C(=O)c3ccc4ccccc4n3)C2)O1,.,/,/,/,/,.,/,/
COc1cccc(C(=O)N/N=C(/CCC(=O)O)c2ccccc2)c1,.,.,.,.,.,.,/,/
N#Cc1cccc(CNCC(=O)N2CCC3(CC2)OCCO3)c1,.,/,/,/,/,.,/,/
Cc1cc(N2CCN(C(=O)Oc3ccc(-c4ccccc4)cn3)CC2)c2ccccc2n1,.,/,/,/,/,87,.,38
O=C(N=C1N(Cc2ccccc2)[C@@H](Cc2ccccc2)[C@]2(C=C3CCCCC3n3c(=O)n(-c4ccccc4)c(=O)n32)N1C(=O)OCc1ccccc1)c1ccccc1 (stereo partly specified),.,/,/,/,/,.,/,/
O=C(CCl)Nc1cc(S(=O)(=O)N2CCCCCC2)ccc1Cl,.,.,.,.,.,.,/,/
O=C(c1cc(Br)cc(Br)c1)N1CCC(Oc2cccnc2)CC1,.,/,/,/,/,.,/,/
COc1ccccc1CNc1nc2cc(-c3ccc(OC)c(OC)c3)sc2c(=O)n1C,.,.,.,/,.,41,.,.
CCOC(=O)c1ccc(NC(=O)COc2ccc(S(=O)(=O)NC(C)CC)cc2)cc1 (stereo unspecified),.,.,.,.,.,47,.,.
Cc1cc(-c2nnc(SCC(=O)Nc3cccc4ccccc34)n2N)n[nH]1,.,/,/,/,/,.,/,/
COC(=O)C[C@@H]1CC[C@H]2[C@H](COc3ccc(NC(=O)Nc4ccc(C#N)cc4)cc3C(=O)N2C)O1,.,/,/,/,/,.,/,/
COc1cccc(NC(=O)C2CCCN2C(=O)NCc2ccccc2)c1 (stereo unspecified),.,/,/,/,/,.,/,/
Cc1cc(OCC(=O)Nc2ccncc2)cc(C)c1Cl,.,.,.,.,.,57,.,.
CC(C)CCOc1cccc(OCC(=O)Nc2ccncc2)c1,.,.,.,.,.,62,.,55
CC[n+]1c(/C=C/c2c[nH]c3ccccc23)ccc2cc(C)ccc21,.,/,/,90,/,38,.,52
O=C(c1cc2nc(C3CC3)cc(C(F)(F)F)n2n1)N1CCCC1,.,.,.,.,.,.,/,/
COc1cccc(CN(C)C(=O)c2cc(COc3ccc(-n4cncn4)cc3)on2)c1,.,.,.,.,.,38,.,.
O=C(NNC1CC(=O)N(c2cccc(Cl)c2)C1=O)c1cccs1 (stereo unspecified),.,.,.,.,.,.,/,/
COc1cc(NC(=O)C2CCCN(S(=O)(=O)c3cc(OC)ccc3OC)C2)cc(OC)c1 (stereo unspecified),.,/,/,/,/,.,/,/
CCOC(=O)[C@]12CCCCC/C=C\1N(CCc1ccc(Cl)cc1)C(=O)[C@H]2CC(=O)NCCCN1CCCC1=O,.,/,/,/,/,.,/,/
COc1ccc(/C=C/C(=O)Nc2ccccc2C)cc1S(=O)(=O)N1CCOCC1,.,.,.,.,.,48,.,.
CCOc1ccc(C(=O)Nc2ccc(N3CCN(C(C)=O)CC3)cc2)cc1[N+](=O)[O-],.,.,.,.,.,.,/,/
C[C@@H]1[C@@H](O)C[C@@]2(C[C@H](O)c3ccccc3O2)O[C@H]1c1ccccc1,.,/,/,/,/,.,/,/
COc1ccc(CCNC(=O)C(C)n2nc(C)c3c(C)n(-c4ccc(C)cc4)nc3c2=O)c(OC)c1 (stereo unspecified),.,.,.,.,.,61,.,62
SMILES,NCOA2 inhibitor,NCOA3 inh,NR5A2 inv ag,Gli-Sufu antag,SRC1 inh,COUP-TFII inh,VP16 Luc counter,NR2F2 inh conf
O=C(O)c1ccc2nc(-c3ccccc3)sc2c1,.,.,.,.,.,.,/,/
O=C(NCCCc1ccccc1)C1CCN(c2nc(-c3ccc(Br)cc3)cs2)CC1,/,/,/,/,/,37,.,.
Cc1ccc(NC(=O)/C=C/c2ccc([N+](=O)[O-])s2)cc1,.,.,.,.,.,.,/,/
O=C(CCl)Nc1cc(SCC(O)CO)cc([N+](=O)[O-])c1 (stereo unspecified),69,70,87,63,.,69,28,73
C=CCN1[C@H](CC(C)C)COc2cccc(F)c2S1(=O)=O,.,/,/,/,/,.,/,/
CCOC(=O)Cc1nc(N2CCN(C=O)CC2)c2c(C)c(C(=O)OCC)sc2n1,.,/,/,/,/,.,/,/
Nc1nc2c(ncn2[C@@H]2O[C@H](C(=O)N[C@H](Cc3ccccc3)C(=O)NC3CCCCC3)[C@@H](O)[C@H]2O)c(=O)[nH]1,.,/,/,/,/,.,/,/
CC(C)(C)c1ccc(-c2noc(CCC(=O)NCC3CCCO3)n2)cc1 (stereo unspecified),59,.,.,73,.,75,26,61
CCCC[C@H]1C2CC(OC(=O)NCCCC(=O)OCC)C(C2)[C@H]2CCCCN21 (stereo partly specified),.,/,/,/,/,.,/,/
CN(C)S(=O)(=O)c1cccc(NC(=O)c2ccc(COc3ccccc3)cc2)c1,.,.,.,.,.,63,.,52
O=C(c1ccccc1F)N1CCN(S(=O)(=O)c2ccc3c(c2)OCCO3)CC1,.,.,.,.,.,42,.,.
COc1ccc(NC(=O)C2Cc3c(-c4cccc(C(N)=O)c4)ccnc3O2)cc1OC (stereo unspecified),.,.,.,/,.,.,/,/
CCOc1cc(/C=C2\COc3ccccc3C2=O)cc(Br)c1OCC(=O)N(C)C,57,.,.,.,.,38,.,.
Cc1cc[n+](Cc2ccc([N+](=O)[O-])cc2)cc1,.,.,.,.,.,.,/,/
Nc1cc(-c2ccc(Br)cc2)nn1Cc1ccccc1,.,.,.,.,.,37,.,.
Cc1nn(-c2ccccc2)c(C)c1C(=O)OC(C)C(=O)NC1CCCCC1C (stereo unspecified),.,.,.,.,.,39,.,.
CCn1nc(C)cc1C(=O)NC1CCCc2c1cnn2-c1ccc(C)c(C)c1 (stereo unspecified),.,.,.,.,.,54,.,40
COCCN=c1scc(-c2ccc3c(c2)NC(=O)CO3)n1/N=C(\C)c1ccc(O)cc1,.,.,.,.,.,38,.,.
COc1ccccc1N1CCN(C(=O)CCC(=O)N2CCN(c3ccccc3OC)CC2)CC1,.,.,.,.,.,.,/,/
COc1ccc(S[C@]2(C(=O)N3CCN(c4ncccn4)CC3)CC(=O)N(C(=O)C3CC3)[C@@H]2c2ccc(OC)cc2)cc1,.,/,/,/,/,.,/,/
CN1CCCN(S(=O)(=O)c2ccc3c(c2)n(C)c(=O)c(=O)n3C)CC1,.,/,/,/,/,.,/,/
CCOc1ccc(NS(=O)(=O)c2ccc3c(c2)N(C(C)=O)CC3)cc1,.,.,.,.,.,.,/,/
O=c1c(Cl)c(N2CCCCC2)cnn1-c1nc2ccccc2[nH]1,.,.,.,.,.,56,.,.
CC(C)(C)C(=O)Nc1ccc(-c2cc3cc(Cl)ccc3o2)cc1,.,.,.,.,.,53,.,.
C/C(=N\NC(=O)c1ccccn1)c1ccc(Cl)cc1,.,.,.,.,.,.,/,/

# Assay outcomes as filed in PubChem BioAssay.
